Results from PubChem BioAssay (NCATS).
Results filed as inconclusive are left out. Active and inactive are the calls of the source. Unless noted, the call rests on the fitted dose curve; in most records, active means well fitted curve in the direction sought with a large enough effect; inconclusive means small, poorly fitted or top-dose-only effect, or another doubt; inactive means no such curve, though single readings can be large; an effect the other way counts as inactive or inconclusive.

Experiments:
[1] = qHTS assay for measurement of the activity of small molecule inhibitors on Zika virus induced Caspase-3 activity in human iPSC derived neural progenitor cells (hNPCs) (AID 1224857); further: nearly all actives have a fitted effect of over 65% in size
How it was run: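 Quantitative HTS format: human iPSC neural progenitors, 1 h compound pretreatment, ZIKV 2 FFU/cell for 6 h at 37 C. Percent inhibition derived from luminescent caspase-3/7 signal between uninfected and infected controls.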

[2] = qHTS assay to identify small molecule inhibitors of chordoma cells - UCH-1 (AID 1259355); further: nearly all actives have a fitted effect of over 55% in size
How it was run: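 Cells (800/well) were seeded and left overnight at 37 C, 5% CO2, then treated with drugs at 15 concentrations plus a combination mix of auranofin, camptothecin, doxorubicin, rubitecan and topotecan. Viability after 48hr was read by CellTiter-Glo luminescence.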

[3] = qHTS assay to identify small molecule inhibitors of chordoma cells - UCH-2 (AID 1259356); further: series mostly up to about 46 µM
[4] = P-glycoprotein substrates identified in KB-8-5-11 adenocarcinoma cell line, qHTS therapeutic library screen (AID 1346987); further: series mostly up to about 44 µM; nearly all actives have a fitted effect of over 65% in size
How it was run: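 KB-8-5-11: colchicine-selected sub-line of KB-3-1 over-expressing P-gp; assay medium lacked colchicine. 72 h drug exposure at 37 degree C, CellTiter-Glo.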

[5] = Natriuretic polypeptide receptor (hNpr1) antagonism - Pilot counterscreen GloSensor control cell line (AID 1347045; calls by dose curve; further: series mostly up to about 38 µM)
How it was run: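 HEK293 cells carrying the GloSensor cGMP sensor (GIP/pGS-40F) were loaded with 2% GloSensor reagent for 2 h, exposed to compounds for 30 min, and then stimulated with 50 uM sodium nitroprusside for 20 min at room temperature.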

Measured: Potency

CC(C)NCC(O)c1ccc2ccccc2c1 (centres undefined)
not listed: [5]
inactive: all other assays above

CC(=O)OC[C@H]1O[C@@H](n2ncc(=O)[nH]c2=O)[C@H](OC(C)=O)[C@@H]1OC(C)=O
inactive: [1] | [2] | [3]

CC(=O)Nc1ccc(S(=O)(=O)Nc2ccc([N+](=O)[O-])cc2)cc1
not listed: [5]
inactive: all other assays above

CC(=O)Nc1ccc(CC(=O)O)cc1
not listed: [5]
inactive: all other assays above

CC1CCc2c(N3CCC(O)CC3)c(F)cc3c(=O)c(C(=O)O)cn1c23 (centres undefined)
not listed: [5]
inactive: all other assays above

Cc1cccc(C)c1NC(=O)CN1CCCCCC1
not listed: [5]
inactive: all other assays above

Cc1ccc(-c2ncc(Cl)cc2-c2ccc(S(C)(=O)=O)cc2)cn1
inactive: [1] | [2] | [3]

O=C(O)CCC(=O)Nc1ccc(S(=O)(=O)Nc2nccs2)cc1
not listed: [5]
inactive: all other assays above

NC(N)=NCc1cccc(I)c1
inactive: all assays above

O=S(=O)(O)c1ccc(O)cc1
not listed: [5]
inactive: all other assays above

O=C1c2cccc3c2[C@H](CCC3)CN1[C@@H]1CN2CCC1CC2
inactive: [1] | [2] | [3]

CCc1ccc(C(=O)C(C)CN2CCCCC2)cc1 (centres undefined)
not listed: [5]
inactive: all other assays above

CC(O)Cn1cnc2c1c(=O)n(C)c(=O)n2C (centres undefined)
not listed: [5]
inactive: all other assays above

CC(=O)NO
not listed: [5]
inactive: all other assays above
